The test system of assay [1] is Zika virus NS2B-NS3 protease (unlinked complex). The experiment in a line: Primary screen GU Rhodamine qHTS for Zika virus inhibitors: Unlinked NS2B-NS3 protease assay (AID 1347159). Also: nearly all actives have a fitted effect of over 60% in size. The method, boiled down:
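Unlinked NS2B/NS3, 25 nM; Rhod110 peptide, 1.5 microM; compounds, up to 114 microM. Reaction run 15 min at RT in 10 mM Tris-HCl pH 8.0, 0.01% Tween 20; kinetic fluorescence change fitted with a 4-parameter Hill model.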
On the technique in general: qHTS replaces the single test concentration by a dilution series.

The subject of assay [2] is Zika virus NS2B-NS3 protease (linked construct). The experiment in a line: Primary screen NINDS Rhodamine qHTS for Zika virus inhibitors (AID 1347160). Also: nearly all actives have a fitted effect of over 55% in size. The method, boiled down:
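Single-chain NS2B-NS3 protease, 25 nM, pH 8.0; compounds preincubated 15 min. Activity: Rhodamine110 release from 1.5 microM substrate over 15 min, room temperature, data fitted to 4-parameter Hill.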

We go through six compounds from PubChem BioAssay (NCATS).

SMILES strings stand for the structures. Results filed as inconclusive are left out. A call without a number means that no potency is given here. Activity calls are given as the source filed them. Calls follow the shape of the dose curve; as a rule, active = well fitted inhibition curve with a large enough effect; inconclusive = small, poorly fitted or top-dose-only effect; inactive = no such curve, though single readings can be large or run the other way.

Regarding `COC(=O)CCSCc1ccc(-c2onc(C)c2NC(=O)OC(C)c2ccccc2Cl)cc1` (configuration not stated), the Potency entry in assay [1] and in assay [2] was “inactive” in each case.
As to `C=CC(C)(C)c1[nH]c2ccccc2c1C[C@@H]1NC(=O)[C@H](Cc2c[nH]c3ccccc23)NC1=O`, the Potency result in assay [1] and in assay [2] was “inactive” throughout.
With `CNC(=O)c1cc(Oc2ccc3nc(N[C@@H]4CCCC[C@H]4O)sc3c2)ccn1`, the Potency entry in assay [1] and in assay [2] was “inactive” in each case.
As to `CC(C)[C@@](C)(O)[C@@H]1CN(c2nc(-c3[nH]nc4ncccc34)c(F)cc2Cl)CCN1`, the Potency entry in assay [1] and in assay [2] was “inactive” each time.
Turning to `CCCOc1ccc(-c2nc(OC)c3ccccc3n2)cc1`, the Potency result in assay [1] and in assay [2] was “inactive” throughout.
As to `COc1ccc(C(O)C(C)OC2OC(CO)C(O)C(O)C2O)cc1` (configuration not stated), the Potency result in assay [1] and in assay [2] was “inactive” throughout.
